# Test system: Escherichia coli
# Assay: Antibacterial activity against Escherichia coli ATCC 25922 (CO-ADD:GN_001); MIC in CAMBH media using NBS plates, by Resazurin F(560/590)
# Type: functional
# Settings: Concentration 20 uM, ASSAY_TEST Inhibition of Bacterial Growth, detection method Resazurin, Fluorescence (ex560/em590), MEDIA CAMHB, plate type 384well, CORNING #3640, time 18 hr
row,SMILES,Inhibition
1,S=C(Nc1ccccc1)c1ccccn1,1.02%
2,CCSc1nc(C)cc(S)n1,13.36%
3,Cc1cc(=O)n2nc(-c3ccc(C(C)(C)C)cc3)cc2[nH]1,6.17%
4,Cc1nc(N)nc(Cl)c1CCC1OCCO1,8.75%
5,CCCNC(=O)c1ccccc1C(=O)NC1(C(=O)NCCC)CCCC1,3.42%
6,COc1ccc2c(C)cc(C)nc2n1,1.95%
7,Cc1c(NC(=O)Nc2c(Cl)cccc2Cl)c(=O)n(-c2ccccc2)n1C,6.32%
8,CSc1cccc(NC(=O)Nc2nc3c(C)cccc3s2)c1,8.83%
9,COc1ccc2c(c1)CCCN2C(=N)Nc1ccc(Cl)cc1,-14.68%
10,COc1ccc(NC(=O)c2cc3ccc4c5ccccc5[nH]c4c3cc2O)cc1,1.69%
11,NC(=S)NC(=O)c1ccccc1,13.89%
12,Cc1ccc(-c2cssc2=S)cc1,-20.59%
13,O=C(Nc1ccc2ncccc2c1)Nc1ccc2ncccc2c1,13.25%
14,Nc1ccc(C(=O)Nc2cccc(N)c2)cc1,5.56%
15,CCOC(=O)c1c(C)nc(C)c(C(=O)OCC)c1-c1ccc(OC)cc1,-21.92%
16,CC(C)COc1nc2c(c(=O)n(C)c(=O)n2C)n1C,12.8%
17,CN1C(=O)c2ccccc2Cc2c(NCc3ccccc3)ncnc21,1.48%
18,Nc1ccnn1-c1ccccc1,2.95%
19,COc1ccc(/N=N/c2ccc(N)nc2N)cc1,5.08%
20,CCOC(=O)c1nc(SC)n(C)c1C(=O)OCC,18.32%

# Source: ChEMBL document CHEMBL4296182, “CO-ADD screening of NIH NCI Diversity Set V”
